According to the supplement of paper PMC11732987, “Enantioselective OTUD7B fragment discovery through chemoproteomics screening and high-throughput optimisation” (Communications Chemistry, 2025):

What was measured:
Experiment in all cases: log2 ratio of Biotin-Ahx-Ub-VS probe labelling (fragment/DMSO); higher = less target engagement (more negative = stronger competition), active = hit call of the paper (q ≤ 0.05, log2 ratio ≤ -1)
Conditions in all cases: compound concentration: 200 uM; treatment time: 3 h
USP42 = molecular target: T1, USP42 (UniProt Q9H9J4)
T1 sequence (whole entry): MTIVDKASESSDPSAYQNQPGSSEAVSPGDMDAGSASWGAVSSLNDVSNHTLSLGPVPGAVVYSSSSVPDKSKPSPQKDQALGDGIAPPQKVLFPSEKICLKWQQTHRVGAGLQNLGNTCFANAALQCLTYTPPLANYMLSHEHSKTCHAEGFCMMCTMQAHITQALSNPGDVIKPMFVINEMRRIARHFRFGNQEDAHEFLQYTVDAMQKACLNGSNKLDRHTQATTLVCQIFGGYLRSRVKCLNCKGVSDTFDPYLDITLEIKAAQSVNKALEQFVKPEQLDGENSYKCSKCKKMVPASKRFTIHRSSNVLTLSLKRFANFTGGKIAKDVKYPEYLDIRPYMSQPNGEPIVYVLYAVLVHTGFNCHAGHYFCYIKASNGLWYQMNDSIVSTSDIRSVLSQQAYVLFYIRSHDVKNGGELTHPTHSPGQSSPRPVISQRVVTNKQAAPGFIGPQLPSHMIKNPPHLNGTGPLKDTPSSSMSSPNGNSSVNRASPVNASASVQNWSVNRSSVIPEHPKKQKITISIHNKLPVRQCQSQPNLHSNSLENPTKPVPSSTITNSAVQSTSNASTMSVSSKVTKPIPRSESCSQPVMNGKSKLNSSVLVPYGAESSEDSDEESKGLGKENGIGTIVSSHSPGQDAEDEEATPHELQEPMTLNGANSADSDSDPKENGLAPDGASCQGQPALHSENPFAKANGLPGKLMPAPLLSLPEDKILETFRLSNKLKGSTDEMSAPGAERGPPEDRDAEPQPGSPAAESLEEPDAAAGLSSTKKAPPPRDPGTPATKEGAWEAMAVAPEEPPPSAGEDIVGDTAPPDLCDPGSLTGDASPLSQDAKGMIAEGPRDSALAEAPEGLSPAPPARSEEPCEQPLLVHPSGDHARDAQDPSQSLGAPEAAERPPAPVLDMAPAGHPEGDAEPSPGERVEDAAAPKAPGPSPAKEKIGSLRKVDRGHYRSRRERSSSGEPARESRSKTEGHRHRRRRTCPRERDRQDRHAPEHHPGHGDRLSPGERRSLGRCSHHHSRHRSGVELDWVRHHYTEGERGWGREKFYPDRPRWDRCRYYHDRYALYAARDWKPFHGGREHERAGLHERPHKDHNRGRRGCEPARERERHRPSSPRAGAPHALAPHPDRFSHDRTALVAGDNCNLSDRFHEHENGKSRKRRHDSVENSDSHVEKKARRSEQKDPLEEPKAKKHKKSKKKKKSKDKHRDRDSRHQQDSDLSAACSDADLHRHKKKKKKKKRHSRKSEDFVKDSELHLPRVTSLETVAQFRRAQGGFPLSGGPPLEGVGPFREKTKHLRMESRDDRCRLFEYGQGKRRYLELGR
Method in brief: (§1)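 Triplicate samples of HEK293T lysate, 495 µg each, received fragment at 200 µM or vehicle for 3 h, followed by Biotin-Ahx-Ub-VS (0.5 µM final) for 1 h. After NeutrAvidin enrichment of labelled DUBs and LysC/trypsin digestion, peptides were run by diaPASEF LC-MS/MS. The values are average log2 fragment/vehicle ratios from global-median-normalised Spectronaut label-free quantities, tested by unpaired t-test on proteins having ≥2 unique peptides.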

USP46 = USP46 (UniProt P62068)
Method in brief: as §1

USP47 = molecular target: T2, USP47 (UniProt Q96K76)
T2 sequence (whole entry): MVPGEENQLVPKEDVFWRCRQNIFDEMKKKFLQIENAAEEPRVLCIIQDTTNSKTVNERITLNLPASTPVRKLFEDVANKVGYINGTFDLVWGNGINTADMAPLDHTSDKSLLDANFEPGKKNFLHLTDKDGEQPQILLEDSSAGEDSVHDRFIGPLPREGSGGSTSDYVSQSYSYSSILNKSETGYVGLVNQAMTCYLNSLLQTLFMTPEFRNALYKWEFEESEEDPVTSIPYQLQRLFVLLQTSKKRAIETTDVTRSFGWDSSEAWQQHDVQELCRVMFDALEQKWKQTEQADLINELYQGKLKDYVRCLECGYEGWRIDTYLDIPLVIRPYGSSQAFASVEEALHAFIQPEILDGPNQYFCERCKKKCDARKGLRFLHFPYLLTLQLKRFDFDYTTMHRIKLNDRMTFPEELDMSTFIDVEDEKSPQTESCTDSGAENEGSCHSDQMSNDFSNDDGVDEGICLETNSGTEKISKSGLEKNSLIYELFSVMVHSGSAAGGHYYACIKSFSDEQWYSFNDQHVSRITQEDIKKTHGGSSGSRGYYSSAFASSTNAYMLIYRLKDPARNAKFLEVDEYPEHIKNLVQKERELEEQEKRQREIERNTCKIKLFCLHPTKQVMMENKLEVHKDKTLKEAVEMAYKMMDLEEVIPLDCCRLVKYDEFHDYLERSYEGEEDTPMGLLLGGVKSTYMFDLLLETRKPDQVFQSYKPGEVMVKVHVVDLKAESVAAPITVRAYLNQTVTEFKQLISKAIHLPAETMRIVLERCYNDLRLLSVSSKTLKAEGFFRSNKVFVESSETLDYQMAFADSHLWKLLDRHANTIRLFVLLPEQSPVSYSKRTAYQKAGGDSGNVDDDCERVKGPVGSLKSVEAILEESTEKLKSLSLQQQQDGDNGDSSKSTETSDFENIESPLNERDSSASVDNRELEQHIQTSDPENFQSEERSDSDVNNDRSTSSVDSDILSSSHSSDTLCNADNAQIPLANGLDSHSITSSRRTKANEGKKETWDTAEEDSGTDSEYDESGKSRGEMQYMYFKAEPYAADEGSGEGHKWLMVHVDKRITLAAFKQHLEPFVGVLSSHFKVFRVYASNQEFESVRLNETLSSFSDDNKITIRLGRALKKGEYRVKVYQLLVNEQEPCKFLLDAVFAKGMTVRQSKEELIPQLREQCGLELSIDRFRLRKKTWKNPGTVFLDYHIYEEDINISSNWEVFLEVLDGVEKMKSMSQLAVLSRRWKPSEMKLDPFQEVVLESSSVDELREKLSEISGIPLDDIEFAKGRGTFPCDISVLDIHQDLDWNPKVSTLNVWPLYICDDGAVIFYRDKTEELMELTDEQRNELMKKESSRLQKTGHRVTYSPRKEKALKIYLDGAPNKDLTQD
Method in brief: as §1

USP48 = molecular target: T3, USP48 (UniProt Q86UV5)
T3 sequence (whole entry): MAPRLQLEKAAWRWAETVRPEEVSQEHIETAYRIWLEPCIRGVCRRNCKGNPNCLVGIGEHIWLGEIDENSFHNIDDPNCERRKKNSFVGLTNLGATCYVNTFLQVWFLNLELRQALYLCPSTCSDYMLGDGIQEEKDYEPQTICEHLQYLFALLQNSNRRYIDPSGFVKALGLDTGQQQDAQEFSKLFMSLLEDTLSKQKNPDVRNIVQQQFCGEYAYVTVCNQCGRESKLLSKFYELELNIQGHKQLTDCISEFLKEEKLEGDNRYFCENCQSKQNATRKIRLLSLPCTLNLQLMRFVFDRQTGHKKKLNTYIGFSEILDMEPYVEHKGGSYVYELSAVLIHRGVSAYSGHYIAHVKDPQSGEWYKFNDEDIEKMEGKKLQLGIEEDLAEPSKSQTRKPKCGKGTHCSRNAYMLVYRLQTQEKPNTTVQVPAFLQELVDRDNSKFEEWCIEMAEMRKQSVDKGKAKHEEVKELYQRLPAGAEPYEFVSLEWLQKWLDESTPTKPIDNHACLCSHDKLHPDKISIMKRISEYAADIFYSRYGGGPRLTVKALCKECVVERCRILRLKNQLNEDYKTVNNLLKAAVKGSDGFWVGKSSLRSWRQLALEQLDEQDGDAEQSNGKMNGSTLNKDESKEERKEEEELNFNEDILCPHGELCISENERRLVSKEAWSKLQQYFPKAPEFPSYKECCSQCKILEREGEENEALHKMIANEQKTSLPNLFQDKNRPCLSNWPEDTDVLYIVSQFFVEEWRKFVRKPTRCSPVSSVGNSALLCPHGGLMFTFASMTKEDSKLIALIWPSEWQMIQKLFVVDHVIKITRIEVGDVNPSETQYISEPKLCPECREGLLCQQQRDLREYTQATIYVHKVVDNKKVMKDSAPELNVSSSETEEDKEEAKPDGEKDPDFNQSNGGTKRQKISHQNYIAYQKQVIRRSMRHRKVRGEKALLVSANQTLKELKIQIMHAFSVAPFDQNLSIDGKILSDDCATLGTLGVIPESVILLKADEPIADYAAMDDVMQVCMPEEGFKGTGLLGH
Method in brief: as §1

USP5 = molecular target: T4, USP5 (UniProt P45974)
T4 sequence (whole entry): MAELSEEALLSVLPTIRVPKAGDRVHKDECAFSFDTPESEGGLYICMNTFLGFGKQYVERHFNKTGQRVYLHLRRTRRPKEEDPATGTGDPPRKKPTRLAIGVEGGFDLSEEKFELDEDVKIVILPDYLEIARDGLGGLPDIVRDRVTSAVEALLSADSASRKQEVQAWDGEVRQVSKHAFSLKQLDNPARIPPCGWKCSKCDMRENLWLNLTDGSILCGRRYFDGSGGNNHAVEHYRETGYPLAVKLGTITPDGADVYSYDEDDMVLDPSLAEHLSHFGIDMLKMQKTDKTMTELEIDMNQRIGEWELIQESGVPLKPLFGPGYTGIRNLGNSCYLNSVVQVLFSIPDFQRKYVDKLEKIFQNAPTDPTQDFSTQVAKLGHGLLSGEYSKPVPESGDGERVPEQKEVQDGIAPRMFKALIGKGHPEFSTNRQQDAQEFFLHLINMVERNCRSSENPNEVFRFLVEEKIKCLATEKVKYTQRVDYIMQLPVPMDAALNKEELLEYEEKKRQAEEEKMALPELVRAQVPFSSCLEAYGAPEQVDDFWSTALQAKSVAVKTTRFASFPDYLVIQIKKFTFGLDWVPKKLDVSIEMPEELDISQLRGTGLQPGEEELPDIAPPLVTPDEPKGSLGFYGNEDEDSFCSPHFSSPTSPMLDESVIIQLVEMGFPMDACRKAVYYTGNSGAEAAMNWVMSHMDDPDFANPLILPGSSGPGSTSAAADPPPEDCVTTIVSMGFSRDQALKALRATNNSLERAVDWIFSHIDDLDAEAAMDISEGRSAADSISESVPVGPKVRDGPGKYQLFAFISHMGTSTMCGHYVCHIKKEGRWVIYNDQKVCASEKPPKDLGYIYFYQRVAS
Method in brief: as §1

USP54 = USP54 (UniProt Q70EL1)
Method in brief: as §1

USP7 = USP7 (UniProt Q93009)
Method in brief: as §1

USP8 = molecular target: T5, USP8 (UniProt P40818)
T5 sequence (whole entry): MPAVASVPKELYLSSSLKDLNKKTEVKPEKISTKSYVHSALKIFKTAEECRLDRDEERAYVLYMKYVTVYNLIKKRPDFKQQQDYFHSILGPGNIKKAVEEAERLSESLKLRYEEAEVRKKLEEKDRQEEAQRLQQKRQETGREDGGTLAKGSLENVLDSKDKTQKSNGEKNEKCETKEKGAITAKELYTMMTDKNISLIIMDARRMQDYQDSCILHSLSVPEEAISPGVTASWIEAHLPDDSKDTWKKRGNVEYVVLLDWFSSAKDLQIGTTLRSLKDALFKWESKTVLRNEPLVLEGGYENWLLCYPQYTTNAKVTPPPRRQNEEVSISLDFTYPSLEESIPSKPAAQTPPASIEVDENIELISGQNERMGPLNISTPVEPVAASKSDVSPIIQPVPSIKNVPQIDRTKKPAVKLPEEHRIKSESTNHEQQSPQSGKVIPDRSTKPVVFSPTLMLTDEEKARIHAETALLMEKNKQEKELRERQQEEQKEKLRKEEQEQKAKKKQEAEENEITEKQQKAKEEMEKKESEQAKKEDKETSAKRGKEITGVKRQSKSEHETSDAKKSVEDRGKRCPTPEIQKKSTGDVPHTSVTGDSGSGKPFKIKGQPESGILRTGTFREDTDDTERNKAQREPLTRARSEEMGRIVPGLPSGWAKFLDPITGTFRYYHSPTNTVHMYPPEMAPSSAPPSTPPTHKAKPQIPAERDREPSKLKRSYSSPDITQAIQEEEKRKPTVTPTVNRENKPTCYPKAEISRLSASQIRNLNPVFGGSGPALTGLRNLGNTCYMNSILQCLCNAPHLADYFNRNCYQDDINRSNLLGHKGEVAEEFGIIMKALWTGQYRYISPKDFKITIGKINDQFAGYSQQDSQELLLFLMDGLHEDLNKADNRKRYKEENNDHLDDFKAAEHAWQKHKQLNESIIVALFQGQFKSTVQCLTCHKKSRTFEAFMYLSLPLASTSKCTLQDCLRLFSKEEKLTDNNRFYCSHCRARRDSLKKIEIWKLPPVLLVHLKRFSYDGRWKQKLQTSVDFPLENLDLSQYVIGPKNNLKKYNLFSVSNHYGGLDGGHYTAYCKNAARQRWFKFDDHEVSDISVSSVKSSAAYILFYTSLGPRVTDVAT
Method in brief: as §1

USP9X = USP9X (UniProt Q93008)
Method in brief: as §1

UniProt O00487 = molecular target: UniProt O00487
Method in brief: as §1

Measured: log2 ratio of Biotin-Ahx-Ub-VS probe labelling

USP54, sequence (Q70EL1 whole entry): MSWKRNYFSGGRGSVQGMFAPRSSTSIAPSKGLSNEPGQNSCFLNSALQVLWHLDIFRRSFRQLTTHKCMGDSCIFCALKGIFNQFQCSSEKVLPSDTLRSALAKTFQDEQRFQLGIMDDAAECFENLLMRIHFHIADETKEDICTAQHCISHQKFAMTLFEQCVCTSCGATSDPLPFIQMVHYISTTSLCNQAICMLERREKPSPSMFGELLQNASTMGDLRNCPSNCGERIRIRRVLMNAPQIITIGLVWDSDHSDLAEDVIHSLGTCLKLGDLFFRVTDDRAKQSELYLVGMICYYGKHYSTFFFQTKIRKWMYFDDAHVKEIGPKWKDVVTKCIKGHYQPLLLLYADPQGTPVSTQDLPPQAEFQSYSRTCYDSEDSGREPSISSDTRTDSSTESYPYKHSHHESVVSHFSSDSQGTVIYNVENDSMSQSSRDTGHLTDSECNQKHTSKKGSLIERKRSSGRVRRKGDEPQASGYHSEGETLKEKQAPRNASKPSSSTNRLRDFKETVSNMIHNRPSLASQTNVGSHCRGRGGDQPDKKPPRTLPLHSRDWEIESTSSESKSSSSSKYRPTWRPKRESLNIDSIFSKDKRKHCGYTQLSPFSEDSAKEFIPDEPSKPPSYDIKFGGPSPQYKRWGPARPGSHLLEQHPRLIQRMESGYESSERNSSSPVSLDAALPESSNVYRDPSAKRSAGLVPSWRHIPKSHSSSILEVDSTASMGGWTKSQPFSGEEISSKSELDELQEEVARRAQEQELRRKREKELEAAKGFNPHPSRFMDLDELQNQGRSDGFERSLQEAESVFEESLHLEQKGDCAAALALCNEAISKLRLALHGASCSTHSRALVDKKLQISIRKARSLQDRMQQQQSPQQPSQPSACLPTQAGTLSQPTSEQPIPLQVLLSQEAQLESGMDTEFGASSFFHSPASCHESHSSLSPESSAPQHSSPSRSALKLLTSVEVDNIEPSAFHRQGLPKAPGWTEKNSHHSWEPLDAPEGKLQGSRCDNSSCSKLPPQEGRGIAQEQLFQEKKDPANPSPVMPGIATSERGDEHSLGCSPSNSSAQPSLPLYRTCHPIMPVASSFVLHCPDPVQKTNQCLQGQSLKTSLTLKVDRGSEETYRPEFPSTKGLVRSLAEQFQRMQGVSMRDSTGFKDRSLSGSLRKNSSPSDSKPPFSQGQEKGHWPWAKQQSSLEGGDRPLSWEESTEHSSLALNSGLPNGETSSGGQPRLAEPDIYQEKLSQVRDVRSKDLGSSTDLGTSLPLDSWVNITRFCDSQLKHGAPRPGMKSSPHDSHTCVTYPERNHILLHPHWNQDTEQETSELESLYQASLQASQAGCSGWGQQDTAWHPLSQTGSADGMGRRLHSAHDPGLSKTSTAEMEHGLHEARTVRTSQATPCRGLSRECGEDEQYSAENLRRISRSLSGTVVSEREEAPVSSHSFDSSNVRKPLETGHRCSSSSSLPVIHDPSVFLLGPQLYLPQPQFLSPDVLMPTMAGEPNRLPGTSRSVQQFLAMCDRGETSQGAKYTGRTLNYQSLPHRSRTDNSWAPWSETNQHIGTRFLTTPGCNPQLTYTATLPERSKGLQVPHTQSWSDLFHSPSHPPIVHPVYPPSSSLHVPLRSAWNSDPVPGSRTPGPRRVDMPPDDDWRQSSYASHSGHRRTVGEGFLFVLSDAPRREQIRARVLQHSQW
UniProt O00487, sequence (O00487 whole entry): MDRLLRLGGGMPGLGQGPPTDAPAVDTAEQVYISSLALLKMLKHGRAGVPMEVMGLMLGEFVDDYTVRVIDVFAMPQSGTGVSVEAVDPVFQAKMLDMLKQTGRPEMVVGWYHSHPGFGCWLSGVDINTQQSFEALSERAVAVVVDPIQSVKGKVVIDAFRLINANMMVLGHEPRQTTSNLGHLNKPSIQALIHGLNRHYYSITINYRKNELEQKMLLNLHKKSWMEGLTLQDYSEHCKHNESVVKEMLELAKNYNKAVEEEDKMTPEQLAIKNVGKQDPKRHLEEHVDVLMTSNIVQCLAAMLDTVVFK
USP9X, sequence (Q93008 whole entry): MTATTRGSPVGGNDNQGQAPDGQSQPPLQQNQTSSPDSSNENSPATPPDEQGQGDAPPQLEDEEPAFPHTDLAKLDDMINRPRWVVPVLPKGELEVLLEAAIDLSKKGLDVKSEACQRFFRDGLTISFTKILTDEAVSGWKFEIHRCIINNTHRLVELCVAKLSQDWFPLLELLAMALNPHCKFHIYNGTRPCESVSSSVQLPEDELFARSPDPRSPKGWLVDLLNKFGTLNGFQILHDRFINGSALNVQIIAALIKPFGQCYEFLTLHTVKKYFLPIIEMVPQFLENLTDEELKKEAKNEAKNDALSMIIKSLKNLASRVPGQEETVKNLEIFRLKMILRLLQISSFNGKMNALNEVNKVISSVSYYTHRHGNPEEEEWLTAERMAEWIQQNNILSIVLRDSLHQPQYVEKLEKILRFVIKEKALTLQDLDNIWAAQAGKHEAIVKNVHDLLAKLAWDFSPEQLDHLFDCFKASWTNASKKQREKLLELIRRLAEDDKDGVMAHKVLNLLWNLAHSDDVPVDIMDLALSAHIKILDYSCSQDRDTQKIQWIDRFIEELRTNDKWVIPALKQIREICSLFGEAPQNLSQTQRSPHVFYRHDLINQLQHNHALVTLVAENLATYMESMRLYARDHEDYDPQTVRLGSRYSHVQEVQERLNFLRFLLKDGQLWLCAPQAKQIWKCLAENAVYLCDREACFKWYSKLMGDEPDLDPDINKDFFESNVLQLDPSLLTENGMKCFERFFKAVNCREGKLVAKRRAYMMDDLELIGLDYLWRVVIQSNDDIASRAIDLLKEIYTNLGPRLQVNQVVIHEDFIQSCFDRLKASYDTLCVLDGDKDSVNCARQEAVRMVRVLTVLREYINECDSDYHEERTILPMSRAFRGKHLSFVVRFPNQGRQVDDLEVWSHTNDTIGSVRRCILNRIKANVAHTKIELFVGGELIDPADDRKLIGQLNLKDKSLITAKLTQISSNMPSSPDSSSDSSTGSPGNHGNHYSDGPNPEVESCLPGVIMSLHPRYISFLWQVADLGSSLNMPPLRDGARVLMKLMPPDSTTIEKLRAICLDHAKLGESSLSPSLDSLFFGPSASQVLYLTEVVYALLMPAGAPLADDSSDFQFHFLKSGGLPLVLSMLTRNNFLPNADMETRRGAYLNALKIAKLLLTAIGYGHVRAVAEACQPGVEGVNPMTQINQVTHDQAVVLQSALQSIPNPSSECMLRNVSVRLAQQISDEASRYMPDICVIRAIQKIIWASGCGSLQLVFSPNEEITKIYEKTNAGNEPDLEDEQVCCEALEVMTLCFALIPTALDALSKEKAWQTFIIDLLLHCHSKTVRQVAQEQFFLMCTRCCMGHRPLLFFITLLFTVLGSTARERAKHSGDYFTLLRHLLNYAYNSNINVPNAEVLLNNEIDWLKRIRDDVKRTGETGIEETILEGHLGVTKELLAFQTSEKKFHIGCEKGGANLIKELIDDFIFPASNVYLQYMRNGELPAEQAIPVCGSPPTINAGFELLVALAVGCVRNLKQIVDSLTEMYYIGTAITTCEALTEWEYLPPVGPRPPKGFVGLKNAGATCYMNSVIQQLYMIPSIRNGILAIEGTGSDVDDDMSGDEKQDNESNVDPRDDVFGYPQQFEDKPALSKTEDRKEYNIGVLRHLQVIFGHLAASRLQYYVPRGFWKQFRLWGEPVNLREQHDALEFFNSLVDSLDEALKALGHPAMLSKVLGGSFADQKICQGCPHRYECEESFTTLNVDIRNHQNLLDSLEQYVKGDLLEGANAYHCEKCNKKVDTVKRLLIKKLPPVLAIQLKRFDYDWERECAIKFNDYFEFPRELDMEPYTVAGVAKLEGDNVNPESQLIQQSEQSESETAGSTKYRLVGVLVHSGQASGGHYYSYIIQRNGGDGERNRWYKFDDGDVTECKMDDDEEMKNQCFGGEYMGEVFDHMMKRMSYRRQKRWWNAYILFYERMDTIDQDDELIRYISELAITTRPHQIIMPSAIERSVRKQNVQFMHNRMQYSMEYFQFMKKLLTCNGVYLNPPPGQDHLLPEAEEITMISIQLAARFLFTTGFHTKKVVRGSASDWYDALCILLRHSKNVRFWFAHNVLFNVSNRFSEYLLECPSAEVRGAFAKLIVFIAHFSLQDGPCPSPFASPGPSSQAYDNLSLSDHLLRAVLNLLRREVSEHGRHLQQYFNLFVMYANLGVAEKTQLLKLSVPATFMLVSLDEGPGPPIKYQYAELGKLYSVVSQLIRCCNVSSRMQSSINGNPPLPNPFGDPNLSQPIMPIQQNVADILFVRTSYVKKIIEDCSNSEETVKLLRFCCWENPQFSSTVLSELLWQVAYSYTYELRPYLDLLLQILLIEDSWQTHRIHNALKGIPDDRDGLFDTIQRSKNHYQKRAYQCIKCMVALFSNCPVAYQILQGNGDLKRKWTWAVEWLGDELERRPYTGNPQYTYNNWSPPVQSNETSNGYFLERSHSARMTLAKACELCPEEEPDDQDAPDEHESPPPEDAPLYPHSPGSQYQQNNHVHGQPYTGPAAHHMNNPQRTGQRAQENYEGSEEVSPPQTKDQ
USP46, sequence (P62068 whole entry): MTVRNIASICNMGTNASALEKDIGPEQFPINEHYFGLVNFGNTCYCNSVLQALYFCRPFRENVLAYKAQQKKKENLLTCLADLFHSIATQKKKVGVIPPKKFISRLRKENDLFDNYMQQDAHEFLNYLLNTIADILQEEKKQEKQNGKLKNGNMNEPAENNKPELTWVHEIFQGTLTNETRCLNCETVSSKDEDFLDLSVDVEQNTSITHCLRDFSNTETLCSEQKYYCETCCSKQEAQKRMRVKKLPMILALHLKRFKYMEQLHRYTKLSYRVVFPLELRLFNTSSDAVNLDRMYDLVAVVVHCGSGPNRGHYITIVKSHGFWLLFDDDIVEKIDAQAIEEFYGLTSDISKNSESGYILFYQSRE

Cl.O=C(CCl)NCc1ccnc(Oc2ccccc2F)c1
inactive: USP42 -0.336 | USP46 0.0702 | USP47 -0.71 | USP48 -0.278 | USP5 0.126 | USP54 0.365 | USP7 -0.357 | USP8 -0.181 | USP9X -0.17 | UniProt O00487 0.13
